Test results reported in PubChem BioAssay (EPA / NIEHS).
Several values for one entry are separate records, joined by “and”; a condition that tells them apart may be missing. Identical values can stand only once. Some structures have more than one record in an assay (separate samples or runs), and their calls can disagree. Activity calls are given as the source filed them. The calls were made as follows: active = hit-call score of the fitted dose curve at least 0.9, where 1 is the maximum; inactive = score below 0.9.

experiment: CCTE_Shafer_MEA_dev_burst_rate: CCTE's Neural Network Formation Assay for Burst Rate, Shafer Lab (AID 2284042)
Protocol: CCTE_Shafer_MEA_dev assay is conducted using Axion Biosystems 48 well microelectrode array (MEA) plates and Maestro recording system. Each well of the MEA plate contains a grid of 16 microelectrodes embedded in the culture surface. Electrically active cells, such as neurons, can be cultured over the electrodes, and electrical activity in these cells can be recorded extracellularly. The spontaneous firing of neurons is captured from each electrode on a microsecond timescale providing both temporally and spatially precise data. […] The CCTE_Shafer_MEA_dev assay uses primary cultures of rat cortical neurons. Recordings are made on days post-plating 5, 7, 9 and 12. As these cultures mature over time, neural networks develop functional activity and form cohesive networks in which electrical activity can be highly coordinated. CCTE_Shafer_MEA_dev_burst_rate is 1 of 19 assay components of the CCTE_Shafer_MEA_dev assay. It measures the frequency of single-electrode bursts (temporally-clustered groups of action potential firing) as the total number of bursts divided by the length of the recording in a microelectrode array (MEA) using Axion Biosystems Maestro 768 channel amplifier with the AxIS adaptive spike detector. The mean bursting rate is averaged across the active electrodes to report a well-mean value. To collapse across multiple recordings made on days post-plating 5, 7, 9 and 12, the trapezoidal area-under-the-curve of the component is calculated.Data from the assay component CCTE_Shafer_MEA_dev_burst_rate was analyzed into 1 assay endpoint. This assay endpoint, CCTE_Shafer_MEA_dev_burst_rate, was analyzed in the negative analysis fitting direction relative to DMSO as the negative control and baseline of activity. Using a type of functional reporter, gain or loss-of-signal activity can be used to understand electrical activity.
On the day prior to culture, each well was coated thoroughly with 150 uL of 0.05% polyethyleneimine (PEI, Sigma Cat P3143) in 50 mM HEPES (Sigma Cat H7523) at a pH of 8. The plate was incubated at 37C for one hour. PEI was rinsed out with 500 uL of sterile water three times. Plates were stored at 4C until the day of culture. This culture was plated at a seeding density of 1.5 x 10^5 cells/well on a 48-well MEA plate, prepared as described above. Cells were administered via a 25 uL media/laminin ([…]; Sigma Cat L2020-1MG) drop directly onto the microelectrode array, as adding the cells with the laminin results in better attachment than pre-coating with laminin. After 2 hours, an additional 475 uL of cortical media was added and the cells returned to the incubator. Exposure starts at day 0 of plating and is continued over twelve days of network development until the experiment is terminated. Cells are fed with fresh medium on DIV 5 and 9, following the recordings on those days. The entire volume of media in the well is exchanged and any vehicle or compound treatment is renewed. Complete details are found in OP-NHEERL/ISTD/SBB/TJS/2015-03-r0 (available on request, email shafer.tim@epa.gov). Measurement of the electrical activity is non-invasive, and recordings can be made from the same plate over multiple different days of the culture. In cortical neurons, this allows for the measurement of extracellular action potentials over the period during which networks form in the MEA plate.

Row | SMILES | AC50 | outcome
1 | ClC1=C(Cl)[C@]2(Cl)[C@@H]3[C@@H]4C[C@@H]([C@H]5O[C@@H]45)[C@@H]3[C@@]1(Cl)C2(Cl)Cl | 5.67 µM (active) | 
2 | C=CC(N)=O |  | inactive
3 | CCOP(=S)(OCC)SCSC(C)(C)C | 23.2 µM (active) | inactive
4 | ClC(Cl)=C(c1ccc(Cl)cc1)c1ccc(Cl)cc1 | 4.06 µM (active) | 
5 | O=S(=O)(O)C(F)(F)C(F)(F)C(F)(F)C(F)(F)C(F)(F)C(F)(F)F |  | inactive
6 | O=C(O)C(F)(F)C(F)(F)C(F)(F)C(F)(F)C(F)(F)C(F)(F)C(F)(F)C(F)(F)F |  | inactive
7 | ClC1=C(Cl)[C@]2(Cl)[C@@H]3[C@H]4C[C@H]([C@@H]5O[C@H]45)[C@@H]3[C@@]1(Cl)C2(Cl)Cl |  | inactive
8 | Oc1ccc(C(c2ccc(O)cc2)(C(F)(F)F)C(F)(F)F)cc1 |  | inactive
9 | Clc1ccc(C(c2ccccc2Cl)C(Cl)(Cl)Cl)cc1 (stereo not drawn) | 1.98 µM (active) | 
10 | c1cc2ccc3cccc4ccc(c1)c2c34 |  | inactive
11 | CCC(C)(c1ccc(O)cc1)c1ccc(O)cc1 |  | inactive
12 | COc1ccc(O)c(C(C)(C)C)c1 |  | inactive
13 | ClC1=C(Cl)[C@]2(Cl)[C@@H]3[C@@H](Cl)[C@H]4O[C@H]4[C@@H]3C1(Cl)C2(Cl)Cl |  | inactive
14 | CO/C=C(/C(=O)OC)c1ccccc1COc1cccc(C(F)(F)F)n1 | 280 nM (active) and 327 nM (active) | 
15 | NS(=O)(=O)C(F)(F)C(F)(F)C(F)(F)C(F)(F)C(F)(F)C(F)(F)C(F)(F)C(F)(F)F |  | inactive
16 | O=C(O)C(F)(F)C(F)(F)C(F)(F)C(F)(F)C(F)(F)F |  | inactive
17 | O=S(=O)(O)C(F)(F)C(F)(F)C(F)(F)C(F)(F)F |  | inactive
